Screen size: about 2,200 compounds; about 530 (24%) were called active. Not all results are given here. Entries with a potency or affinity are not part of this list. A number with no mark means an inactive call.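 The calls were made as follows: active = inhibition above a set limit at one or more concentrations of the dose series; inactive = inhibition under that limit at every dose.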
Assay: nmpC-GFP reporter counter-screen in S. Typhimurium, dose response, counter-screen for PhoP regulon inhibitor project, Salmonella Typhimurium, GFP fluorescence (AID 2401);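 also: S. typhimurium with Mg-insensitive nmpC-GFP reporter grown at 10 µM Mg2+; drop in reporter fluorescence reflects general culture growth inhibition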
Details: 4 h; series mostly up to 150 µM; inhibition: at the top concentration

SMILES	inhibition
COCC(=O)N=Nc1c(O)[nH]c2ccccc12	-11.6%
C/C(=N\NC(=S)Nc1ccc(F)cc1)c1ccc2c(c1)OCCO2	-15.3%
Nc1nonc1-n1nnc(C(=O)N/N=C/c2ccc(Br)cc2)c1CSC1=NCCS1	5.01%
Nc1nonc1C(=O)NCCN=Cc1cc(Cc2ccccc2)cc(Br)c1O	22.3%
COc1cccc(C=NCCNC(=O)c2nonc2N)c1O	6.54%
COC(=O)Cc1c(C)nc2nc(NCc3ccc(Cl)cc3)[nH]n2c1=O	10.4%
CC(C)CNC(=S)NC1CCCC1	-23.4%
O=C(OCC(=O)c1ccccc1Cl)c1cnccn1	-6.43%
Cc1ccc(C(=O)C2COC(=O)C2)cc1 (centres undefined)	34.6%
COc1ccc(S(=O)(=O)N2CCN(C(=O)c3c(C)nn(-c4ccccc4)c3Cl)CC2)cc1	-2.31%
COc1ccccc1CC(=O)N1CCN(c2ccccn2)CC1	-17.2%
COc1ccc(-n2c(C)cc(C(=O)Cn3nc(C(=O)O)c4ccccc4c3=O)c2C)cc1	4.51%
O=C(CN1CCCCC1)Nc1cccc2c1OCO2	-1.21%
COc1ccccc1NS(=O)(=O)c1cc(NC(=S)Nc2cc(C)cc(C)c2)ccc1Cl	-3.8%
CN(CC(=O)NCc1cccc(F)c1)C(=O)c1ccco1	-15.9%
O=C(c1ccco1)N1CCN(c2ncnc3c2[nH]c2ccccc23)CC1	16.8%
COC(=O)c1ccc(Sc2ccccc2NS(=O)(=O)c2ccc(C)cc2)nc1	-13.9%
O=S(=O)(Nc1cc(Sc2cccc3cccnc23)c(O)c2ccccc12)c1ccc(F)cc1	8.76%
COCCCNc1ccnc2c(Cl)cccc12	21.8%
CC(=O)Nc1cccc(-c2csc(Nc3cccc(C)n3)n2)c1	-14.5%
Cc1ccc(-n2c(C)cc(C3=NNC(=NC4CC4)SC3)c2C)cc1C	-9.06%
COc1ccc(NC(=O)c2sccc2SCC#N)cc1	-16.1%
CCOC(=O)CN1C(=O)C(C)(C)Oc2ccc(C(=O)Nc3ccccc3OC)cc21	-23.6%

SMILES	inhibition
C=CCSC1=Nc2sccc2C2=NC(=O)CN12	-27.7%
Cc1ccn2cc(CSc3ccccc3N)nc2c1	-24.9%
COc1cccc(N=Cc2c[nH][nH]c2=O)c1	3.08%
CO/N=C\CC(=O)Nc1ccc(F)cc1	-33.4%
COc1ccccc1N1CCN(C(=O)CSc2nc3ccccc3o2)CC1	-12.1%
CCC(C)NC(=O)c1ccccc1NC(=O)C(C)N(c1ccccc1)S(C)(=O)=O (centres undefined)	-16.5%
FC(F)(F)COc1nc(OCC(F)(F)F)nc(N2CCN(c3ccccc3)CC2)n1	-20.4%
CC(=O)Nc1nc2nc(-c3ccccc3)cc(-c3ccccc3)n2n1	3.38%
Cc1cccc(Sc2c([N+](=O)[O-])ncn2C)c1	14.8%
S=C(NCc1cccnc1)Nc1ccc(Cl)c(Cl)c1	18.6%
Cn1ccnc1C(O)c1ccc(OCc2ccccc2)cc1 (centres undefined)	6.64%
O=C(c1cnsn1)N1CCN(c2ccccc2)CC1	-32.8%
O=C(Nc1ccc(F)cc1)c1ccccc1F	-15.6%
CC(C)(C)NS(=O)(=O)c1ccc(CCC(=O)N2CCOCC2)cc1	-24.9%
O=c1ccc2ccc(Oc3ccc([N+](=O)[O-])cc3[N+](=O)[O-])cc2o1	-5.81%
O=[N+]([O-])c1ccc(-n2nnnc2-c2ccccc2)c([N+](=O)[O-])c1	24.5%
O=C(Nc1ccccc1)Oc1ccc[nH]c1=O	17.1%
Cc1ccc(N)cc1-n1c(C)ccc1C	7.88%
O=C(CC(NS(=O)(=O)c1ccc(Cl)cc1)c1ccco1)N1CCc2ccccc21 (centres undefined)	-10.5%
CC1CCN(C(=O)c2ccc3c(c2NCCO)C(=O)c2ccccc2C3=O)CC1	6.14%
CC(=O)Cn1cnc2sc(-c3ccccc3)cc2c1=O	-20.4%
COCCn1cc(C(=O)N2CCC(C)CC2)c2c3ccccc3n(C)c2c1=O	-24.8%
Oc1ccccc1-c1nc(/C=C/c2ccccc2)nn1-c1ccccc1	-15.6%

SMILES	inhibition
Cc1ccc(Cn2cnc3ccccc32)cc1	-24.4%
O=C(NCCCc1ccccc1)Nc1cccc(Cl)c1	-6.65%
COc1cc(NC(=O)Nc2cccc(Cl)c2)c(OC)cc1NC(=O)CN1CCCCC1	1.04%
CCCOc1ccc(C(=O)C(CCC(CNCC)C(=O)c2ccc(OCCC)cc2)CNCC)cc1 (centres undefined)	11.4%
CCOC(=O)c1ccc2c(c1)C(=O)N(C1CCCCC1)C2=O	-9.18%
O=C1c2ccccc2C(=O)N1CCc1csc(-c2cccc(Cl)c2)n1	-25.4%
CC(=O)c1ccc(NC(=S)NC(NC(=O)c2ccco2)C(Cl)(Cl)Cl)cc1 (centres undefined)	26%
O=[N+]([O-])c1cccc(CN(CCO)Cc2ccccc2)c1	-14.6%
Nc1nc(CSc2nc3ccccc3[nH]2)nc(N2CCOCC2)n1	-10.8%
COC(=O)c1ccc(C(=O)OC)c(NC(=O)COc2ccccc2OC)c1	-16.4%
CCN(CC)c1ccc(S(=O)(=O)Nc2cc(Cl)ccc2Cl)cc1NC(=S)NC(=O)C1CCCC1	-23.8%
O=C1/C(=C/c2ccccc2)NC(=S)N1C(c1ccccc1)c1ccccc1	-5.32%
CCN(CC)S(=O)(=O)c1cccc(NC(=O)Nc2cccc(C(F)(F)F)c2)c1	-36.2%
Fc1cc(Br)ccc1NC(=S)Nc1ccccc1	-47.3%
Nc1ccc2c(c1)C(=O)N(CC1CCCO1)C2=O (centres undefined)	4.4%
Cc1cccc(C(=O)O/N=C2\CCSc3ccc(C)cc32)c1	-18.9%
CCOC(=O)c1cnc2ccc(OC)cc2c1Nc1ccc2c(c1)OCCO2	-24.2%
COc1cccc(/C=N/n2c(C)nc3ccccc3c2=O)c1O	-21.2%
Cn1c(COc2ccccc2)nnc1SCc1nc2ccccc2[nH]1	-16.3%
Cc1cccc(C)c1OCC(=O)Nn1c(COc2ccccc2)nc2ccccc2c1=O	-32.7%
COc1ccccc1-n1c(SCc2cc(=O)oc3cc(O)ccc23)nc2ccccc2c1=O	1.45%
Nc1nc2ccccc2n1/N=C/c1ccc(-c2ccccc2)o1	-7.01%
O=C(Nc1ccc2snnc2c1)Nc1cccc2ccccc12	9.59%

SMILES	inhibition
CCOC(=O)C1=C(C)NC(SCc2cc(=O)[nH][nH]2)=C(C#N)C1c1cccs1 (centres undefined)	-5.57%
COc1ccc(C2CC(c3ccccc3)=NN2C(=O)COC(=O)c2cccnc2)cc1 (centres undefined)	-24%
O=C(CN1C(=O)COc2ccccc21)Nc1ccc(F)cc1	-5.72%
CCCCn1c(NCCO)nc2ccccc21	-5.95%
Brc1ccc2nc3c(n2c1)CCCC3	18.8%
CCCCn1c(=N)n(CC(=O)C(C)(C)C)c2ccccc21	-16.4%
Cc1ccc(O)c(-c2cc(-c3ccccc3C)[nH]n2)c1	20.4%
COC(=O)c1c(C)[nH]c(C(C)=O)c1C	-11.6%
CCN(CC(=O)Nc1ccc(N2CCOCC2)cc1)Cc1nc2ccccc2c(=O)[nH]1	-1.68%
O=C(Cn1nc(Cl)nc1Cl)c1ccc2c(c1)OCCO2	-12.9%
COc1ccc(Nc2ccc3c(c2)=NC2(CCCCC2)[N+]=3[O-])cc1	-31.7%
CCOC(=O)N1CCN(C(=O)C(NC(=O)c2ccc(CC)cc2)C(C)C)CC1 (centres undefined)	-17.5%
CC(C)CCNC(=O)C(c1ccco1)N(Cc1ccc(F)cc1)C(=O)c1snc(C(N)=O)c1N (centres undefined)	-10.9%
O=C1c2ccccc2-c2onc3ccc(NCc4ccco4)c1c23	19.4%
CCOC(=O)c1c(C)[nH]c(C)c1C(=O)COC(=O)/C=C/c1cccc(F)c1	-31.3%
COC(=O)c1ccccc1NC(=O)CS(=O)(=O)Cc1nc(-c2ccc(C)cc2)oc1C	-9.73%
Cc1ccc(CNC(=O)c2cccc(S(C)(=O)=O)c2)cc1	-21.4%
CCOC(=O)CC(=O)CSc1nc2c(c(C)c1C#N)CCC2	-22.8%
CCn1c(SCc2nc3scc(-c4ccccc4)c3c(=O)[nH]2)nnc1-c1cccs1	27.8%
CN1c2ccccc2C(C)(C)[C@]12C=Cc1cc(O)ccc1O2	2.19%
